Measurements as given in PubChem BioAssay AID1159580 (chemical genetic matrix, 2015).
In all, about 5,500 compounds went through this assay and about 2,000 (36%) were called active. Inconclusive results (about 18%) are left out. No stated cut-off is given here; in the data, active means normalized growth mostly below about 0.91 (no sharp cut-off); inconclusive means no clear call, values can overlap the other calls; inactive means mostly above about 0.92. Some of the results follow.

Assay: chemical genetic growth profiling, strain panel (AID 1159580);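 further: tested at 20 µM; growth read once vehicle control cultures reached saturation at 30 °C; 1 = growth at the plate median or of vehicle wells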
Details: growth OD

Measured: normalized growth

COc1ccc(-c2oc3cc(O[C@H]4O[C@H](CO)[C@@H](O)[C@H](O)[C@H]4O)c(OC)c(O)c3c(=O)c2OC)cc1O
inactive: S. cerevisiae deletion strains, locus YAL013W, strain DEP1, stronger effect = lower value 1.02 | S. cerevisiae deletion strains, locus YAL021C, strain ccr4, stronger effect = lower value 1.01 | S. cerevisiae deletion strains, locus YAL026C, strain drs2, stronger effect = lower value 0.996 | S. cerevisiae deletion strains, locus YAL030W, strain snc1, stronger effect = lower value 1 | S. cerevisiae deletion strains, locus YBL061C, strain skt5, stronger effect = lower value 0.996 | S. cerevisiae deletion strains, locus YBR009C, strain hhf1, stronger effect = lower value 0.997 | S. cerevisiae deletion strains, locus YBR021W, strain FUR4, stronger effect = lower value 1 | S. cerevisiae deletion strains, locus YBR023C, strain chs3, stronger effect = lower value 0.992 | S. cerevisiae deletion strains, locus YBR171W, strain sec66, stronger effect = lower value 0.99 | S. cerevisiae deletion strains, locus YBR229C, strain ROT2, stronger effect = lower value 1 | S. cerevisiae deletion strains, locus YBR231C, strain swc5, stronger effect = lower value 0.99 | S. cerevisiae deletion strains, locus YBR279W, strain paf1, stronger effect = lower value 1 | S. cerevisiae deletion strains, locus YCL011C, strain gbp2, stronger effect = lower value 1 | S. cerevisiae deletion strains, locus YCL016C, strain dcc1, stronger effect = lower value 1 | S. cerevisiae deletion strains, locus YCL029C, strain bik1, stronger effect = lower value 0.969 | S. cerevisiae deletion strains, locus YCL061C, strain MRC1, stronger effect = lower value 0.998 | S. cerevisiae deletion strains, locus YCL069W, strain vba3, stronger effect = lower value 0.999 | S. cerevisiae deletion strains, locus YCR088W, strain abp1, stronger effect = lower value 0.996 | S. cerevisiae deletion strains, locus YDL005C, strain med2, stronger effect = lower value 1.01 | S. cerevisiae deletion strains, locus YDL035C, strain GPR1, stronger effect = lower value 0.991 | S. cerevisiae deletion strains, locus YDL040C, strain nat1, stronger effect = lower value 0.994 | S. cerevisiae deletion strains, locus YDL074C, strain BRE1, stronger effect = lower value 0.925 | S. cerevisiae deletion strains, locus YDL101C, strain DUN1, stronger effect = lower value 0.997 | S. cerevisiae deletion strains, locus YDL134C, strain PPH21, stronger effect = lower value 0.982 | S. cerevisiae deletion strains, locus YDL185W, strain tfp1, stronger effect = lower value 0.984 | S. cerevisiae deletion strains, locus YDL192W, strain arf1, stronger effect = lower value 0.961 | S. cerevisiae deletion strains, locus YDR001C, strain nth1, stronger effect = lower value 1 | S. cerevisiae deletion strains, locus YDR069C, strain doa4, stronger effect = lower value 1 | S. cerevisiae deletion strains, locus YDR101C, strain arx1, stronger effect = lower value 0.97 | S. cerevisiae deletion strains, locus YDR137W, strain rgp1, stronger effect = lower value 0.905 | S. cerevisiae deletion strains, locus YDR159W, strain sac3, stronger effect = lower value 1 | S. cerevisiae deletion strains, locus YDR162C, strain NBP2, stronger effect = lower value 0.983 | S. cerevisiae deletion strains, locus YDR195W, strain ref2 1.01 | S. cerevisiae deletion strains, locus YDR297W, strain sur2, stronger effect = lower value 0.989 | S. cerevisiae deletion strains, locus YDR318W, strain mcm21, stronger effect = lower value 0.962 | S. cerevisiae deletion strains, locus YDR334W, strain swr1, stronger effect = lower value 0.996 | S. cerevisiae deletion strains, locus YDR335W, strain msn5, stronger effect = lower value 1 | S. cerevisiae deletion strains, locus YDR388W, stronger effect = lower value 0.971 | S. cerevisiae deletion strains, locus YDR392W, strain spt3, stronger effect = lower value 0.897 | S. cerevisiae deletion strains, locus YDR502C, strain sam2, stronger effect = lower value 0.956 | S. cerevisiae deletion strains, locus YEL003W, strain gim4, stronger effect = lower value 0.996 | S. cerevisiae deletion strains, locus YEL037C, strain rad23, stronger effect = lower value 0.994 | S. cerevisiae deletion strains, locus YEL061C, strain CIN8 (second series), stronger effect = lower value 1 | S. cerevisiae deletion strains, locus YEL061C, strain CIN8, stronger effect = lower value 0.981 | S. cerevisiae deletion strains, locus YER015W, strain faa2, stronger effect = lower value 1.01 | S. cerevisiae deletion strains, locus YER016W, strain bim1, stronger effect = lower value 0.997 | S. cerevisiae deletion strains, locus YER110C, stronger effect = lower value 0.964 | S. cerevisiae deletion strains, locus YER111C, strain swi4, stronger effect = lower value 1 | S. cerevisiae deletion strains, locus YER155C, strain BEM2 (second series), stronger effect = lower value 0.998 | S. cerevisiae deletion strains, locus YER155C, strain BEM2, stronger effect = lower value 1.01 | S. cerevisiae deletion strains, locus YER167W, strain BCK2, stronger effect = lower value 0.999 | S. cerevisiae deletion strains, locus YFR010W, strain ubp6, stronger effect = lower value 1 | S. cerevisiae deletion strains, locus YGL078C, strain dbp3, stronger effect = lower value 0.975 | S. cerevisiae deletion strains, locus YGL086W, strain mad1, stronger effect = lower value 0.97 | S. cerevisiae deletion strains, locus YGL167C, strain pmr1, stronger effect = lower value 0.994 | S. cerevisiae deletion strains, locus YGL173C, strain kem1, stronger effect = lower value 0.989 | S. cerevisiae deletion strains, locus YGL227W, strain vid30, stronger effect = lower value 0.996 | S. cerevisiae deletion strains, locus YGL240W, strain doc1, stronger effect = lower value 1.01 | S. cerevisiae deletion strains, locus YGL248W, strain PDE1, stronger effect = lower value 0.984 | S. cerevisiae deletion strains, locus YGL253W, strain hxk2, stronger effect = lower value 1 | S. cerevisiae deletion strains, locus YGR078C, strain PAC10, stronger effect = lower value 0.959 | S. cerevisiae deletion strains, locus YGR135W, strain pre9, stronger effect = lower value 0.949 | S. cerevisiae deletion strains, locus YGR229C, strain SMI1, stronger effect = lower value 0.956 | S. cerevisiae deletion strains, locus YGR252W, strain gcn5, stronger effect = lower value 0.891 | S. cerevisiae deletion strains, locus YHR013C, strain ard1, stronger effect = lower value 1.01 | S. cerevisiae deletion strains, locus YHR027C, strain rpn1, stronger effect = lower value 1.01 | S. cerevisiae deletion strains, locus YHR030C, strain SLT2, stronger effect = lower value 1 | S. cerevisiae deletion strains, locus YHR079C, strain IRE1 (second series), stronger effect = lower value 0.99 | S. cerevisiae deletion strains, locus YHR094C, strain hxt1, stronger effect = lower value 0.981 | S. cerevisiae deletion strains, locus YHR129C, strain ARP1, stronger effect = lower value 0.969 | S. cerevisiae deletion strains, locus YHR142W, strain chs7, stronger effect = lower value 0.985 | S. cerevisiae deletion strains, locus YHR200W, strain rpn10, stronger effect = lower value 0.953 | S. cerevisiae deletion strains, locus YIL066C, strain RNR3, stronger effect = lower value 0.98 | S. cerevisiae deletion strains, locus YIL073C, strain SPO22, stronger effect = lower value 0.971 | S. cerevisiae deletion strains, locus YIL125W, strain kgd1, stronger effect = lower value 0.981 | S. cerevisiae deletion strains, locus YIR030C, strain dcg1, stronger effect = lower value 0.982 | S. cerevisiae deletion strains, locus YJL092W, strain hpr5, stronger effect = lower value 1 | S. cerevisiae deletion strains, locus YJL095W, strain BCK1 (second series), stronger effect = lower value 0.992 | S. cerevisiae deletion strains, locus YJL095W, strain BCK1, stronger effect = lower value 0.916 | S. cerevisiae deletion strains, locus YJL115W, strain asf1, stronger effect = lower value 1 | S. cerevisiae deletion strains, locus YJL129C, strain trk1, stronger effect = lower value 0.935 | S. cerevisiae deletion strains, locus YJL134W, strain LCB3, stronger effect = lower value 0.995 | S. cerevisiae deletion strains, locus YJL154C, strain vps35, stronger effect = lower value 1.01 | S. cerevisiae deletion strains, locus YJL164C, strain tpk1, stronger effect = lower value 0.992 | S. cerevisiae deletion strains, locus YJL166W, strain qcr8, stronger effect = lower value 1 | S. cerevisiae deletion strains, locus YJL168C, strain set2, stronger effect = lower value 0.977 | S. cerevisiae deletion strains, locus YJL187C, strain SWE1 (second series), stronger effect = lower value 0.965 | S. cerevisiae deletion strains, locus YJL187C, strain SWE1, stronger effect = lower value 1.01 | S. cerevisiae deletion strains, locus YJR043C, strain POL32, stronger effect = lower value 0.982 | S. cerevisiae deletion strains, locus YKL009W, strain mrt4, stronger effect = lower value 0.965 | S. cerevisiae deletion strains, locus YKL068W, stronger effect = lower value 0.99 | S. cerevisiae deletion strains, locus YKL085W, strain MDH1 (second series), stronger effect = lower value 0.994 | S. cerevisiae deletion strains, locus YKL085W, strain MDH1, stronger effect = lower value 0.994 | S. cerevisiae deletion strains, locus YKL160W, strain elf1, stronger effect = lower value 0.992 | S. cerevisiae deletion strains, locus YKR001C, strain vps1, stronger effect = lower value 1 | S. cerevisiae deletion strains, locus YKR026C, strain gcn3, stronger effect = lower value 0.995 | S. cerevisiae deletion strains, locus YKR091W, strain srl3, stronger effect = lower value 1 | S. cerevisiae deletion strains, locus YLL001W, strain dnm1, stronger effect = lower value 0.994 | S. cerevisiae deletion strains, locus YLL026W, stronger effect = lower value 0.995 | S. cerevisiae deletion strains, locus YLL041C, strain sdh2, stronger effect = lower value 1 | S. cerevisiae deletion strains, locus YLR027C, strain aat2, stronger effect = lower value 1.01 | S. cerevisiae deletion strains, locus YLR039C, strain RIC1, stronger effect = lower value 0.989 | S. cerevisiae deletion strains, locus YLR058C, strain SHM2, stronger effect = lower value 0.989 | S. cerevisiae deletion strains, locus YLR102C, strain apc9, stronger effect = lower value 0.968 | S. cerevisiae deletion strains, locus YLR221C, strain rsa3, stronger effect = lower value 0.997 | S. cerevisiae deletion strains, locus YLR258W, strain gsy2, stronger effect = lower value 1 | S. cerevisiae deletion strains, locus YLR262C, strain YPT6 (second series), stronger effect = lower value 0.951 | S. cerevisiae deletion strains, locus YLR262C, strain YPT6, stronger effect = lower value 0.979 | S. cerevisiae deletion strains, locus YLR268W, strain sec22, stronger effect = lower value 0.955 | S. cerevisiae deletion strains, locus YLR320W, strain mms22, stronger effect = lower value 0.993 | S. cerevisiae deletion strains, locus YLR330W, strain CHS5, stronger effect = lower value 1.01 | S. cerevisiae deletion strains, locus YLR342W, strain FKS1 (second series), stronger effect = lower value 0.983 | S. cerevisiae deletion strains, locus YLR342W, strain FKS1, stronger effect = lower value 0.995 | S. cerevisiae deletion strains, locus YLR357W, strain rsc2, stronger effect = lower value 0.985 | S. cerevisiae deletion strains, locus YLR370C, strain arc18, stronger effect = lower value 0.989 | S. cerevisiae deletion strains, locus YLR371W, strain rom2, stronger effect = lower value 0.979 | S. cerevisiae deletion strains, locus YLR384C, strain iki3, stronger effect = lower value 1.01 | S. cerevisiae deletion strains, locus YLR418C, strain cdc73, stronger effect = lower value 0.877 | S. cerevisiae deletion strains, locus YML016C, strain PPZ1, stronger effect = lower value 0.994 | S. cerevisiae deletion strains, locus YML032C, strain rad52, stronger effect = lower value 0.969 | S. cerevisiae deletion strains, locus YML120C, strain ndi1, stronger effect = lower value 0.998 | S. cerevisiae deletion strains, locus YML124C, strain tub3, stronger effect = lower value 0.981 | S. cerevisiae deletion strains, locus YMR058W, strain fet3, stronger effect = lower value 0.998 | S. cerevisiae deletion strains, locus YMR078C, strain ctf18, stronger effect = lower value 0.976 | S. cerevisiae deletion strains, locus YMR125W, strain sto1, stronger effect = lower value 0.995 | S. cerevisiae deletion strains, locus YMR129W, stronger effect = lower value 0.998 | S. cerevisiae deletion strains, locus YMR205C, strain PFK2, stronger effect = lower value 0.981 | S. cerevisiae deletion strains, locus YMR223W, strain ubp8, stronger effect = lower value 0.977 | S. cerevisiae deletion strains, locus YMR231W, strain pep5, stronger effect = lower value 0.995 | S. cerevisiae deletion strains, locus YMR307W, strain GAS1, stronger effect = lower value 0.92 | S. cerevisiae deletion strains, locus YNL067W, strain RPL9B, stronger effect = lower value 0.98 | S. cerevisiae deletion strains, locus YNL071W, strain lat1, stronger effect = lower value 1.01 | S. cerevisiae deletion strains, locus YNL209W, strain ssb2, stronger effect = lower value 0.998 | S. cerevisiae deletion strains, locus YNL233W, strain BNI4, stronger effect = lower value 0.977 | S. cerevisiae deletion strains, locus YNL248C, strain rpa49, stronger effect = lower value 1 | S. cerevisiae deletion strains, locus YNL250W, strain rad50, stronger effect = lower value 0.974 | S. cerevisiae deletion strains, locus YNL271C, strain bni1, stronger effect = lower value 0.978 | S. cerevisiae deletion strains, locus YNL298W, strain CLA4, stronger effect = lower value 0.963 | S. cerevisiae deletion strains, locus YNL307C, strain MCK1, stronger effect = lower value 0.928 | S. cerevisiae deletion strains, locus YNL322C, strain KRE1 (second series), stronger effect = lower value 0.999 | S. cerevisiae deletion strains, locus YNL322C, strain KRE1, stronger effect = lower value 0.985 | S. cerevisiae deletion strains, locus YNR049C, strain mso1, stronger effect = lower value 1 | S. cerevisiae deletion strains, locus YNR052C, strain pop2, stronger effect = lower value 0.948 | S. cerevisiae deletion strains, locus YOL012C, strain htz1 0.832 | S. cerevisiae deletion strains, locus YOL147C, strain pex11, stronger effect = lower value 0.962 | S. cerevisiae deletion strains, locus YOR001W, strain rrp6, stronger effect = lower value 1.02 | S. cerevisiae deletion strains, locus YOR061W, strain CKA2, stronger effect = lower value 0.993 | S. cerevisiae deletion strains, locus YOR069W, strain VPS5, stronger effect = lower value 0.997 | S. cerevisiae deletion strains, locus YOR070C, strain gyp1, stronger effect = lower value 1.02 | S. cerevisiae deletion strains, locus YOR080W, strain dia2, stronger effect = lower value 0.999 | S. cerevisiae deletion strains, locus YOR083W, strain WHI5, stronger effect = lower value 1 | S. cerevisiae deletion strains, locus YOR106W, strain vam3, stronger effect = lower value 1 | S. cerevisiae deletion strains, locus YOR136W, strain idh2, stronger effect = lower value 0.986 | S. cerevisiae deletion strains, locus YOR144C, strain elg1, stronger effect = lower value 0.968 | S. cerevisiae deletion strains, locus YOR184W, strain ser1, stronger effect = lower value 0.944 | S. cerevisiae deletion strains, locus YOR265W, strain rbl2, stronger effect = lower value 0.993 | S. cerevisiae deletion strains, locus YOR270C, strain vph1, stronger effect = lower value 0.987 | S. cerevisiae deletion strains, locus YOR290C, strain snf2, stronger effect = lower value 0.984 | S. cerevisiae deletion strains, locus YOR316C, strain cot1, stronger effect = lower value 0.974 | S. cerevisiae deletion strains, locus YPL051W, strain arl3, stronger effect = lower value 0.998 | S. cerevisiae deletion strains, locus YPL078C, strain atp4, stronger effect = lower value 1.01 | S. cerevisiae deletion strains, locus YPL106C, strain sse1, stronger effect = lower value 0.995 | S. cerevisiae deletion strains, locus YPL240C, strain hsp82, stronger effect = lower value 1 | S. cerevisiae deletion strains, locus YPR119W, strain clb2, stronger effect = lower value 0.978 | S. cerevisiae deletion strains, locus YPR141C, strain kar3, stronger effect = lower value 0.977 | S. cerevisiae deletion strains, locus YPR163C, strain tif3, stronger effect = lower value 0.933 | S. cerevisiae deletion strains, locus YPR167C, strain met16, stronger effect = lower value 0.978 | S. cerevisiae deletion strains, strain wtn01, stronger effect = lower value 0.971 | S. cerevisiae strains, strain wild type, stronger effect = lower value 0.993
